Drawing on PubChem BioAssay (EPA / NIEHS), this text covers outcome and AC50 for 31 molecules.

Test [1] deals with human RAR-related Orphan Receptor gamma (RORg), RORC (gene 6097) (UniProt P51449). Kind of test: ATG_RORg_TRANS: Attagene TRANS-FACTORIAL HepG2 Assay for human RAR-related Orphan Receptor gamma (RORg) (AID 2283011). The gist of the method: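 Reporter transcripts from a transfected RORg-GAL4 chimera in HepG2 cells were quantified 24 h after dosing by RT-PCR, 6-FAM labelling, HpaI digestion and capillary electrophoresis; increases over DMSO baseline were fitted.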
Chain of human RAR-related Orphan Receptor gamma (RORg), RORC (gene 6097) (P51449 whole entry, looked up, the tested form may be a part): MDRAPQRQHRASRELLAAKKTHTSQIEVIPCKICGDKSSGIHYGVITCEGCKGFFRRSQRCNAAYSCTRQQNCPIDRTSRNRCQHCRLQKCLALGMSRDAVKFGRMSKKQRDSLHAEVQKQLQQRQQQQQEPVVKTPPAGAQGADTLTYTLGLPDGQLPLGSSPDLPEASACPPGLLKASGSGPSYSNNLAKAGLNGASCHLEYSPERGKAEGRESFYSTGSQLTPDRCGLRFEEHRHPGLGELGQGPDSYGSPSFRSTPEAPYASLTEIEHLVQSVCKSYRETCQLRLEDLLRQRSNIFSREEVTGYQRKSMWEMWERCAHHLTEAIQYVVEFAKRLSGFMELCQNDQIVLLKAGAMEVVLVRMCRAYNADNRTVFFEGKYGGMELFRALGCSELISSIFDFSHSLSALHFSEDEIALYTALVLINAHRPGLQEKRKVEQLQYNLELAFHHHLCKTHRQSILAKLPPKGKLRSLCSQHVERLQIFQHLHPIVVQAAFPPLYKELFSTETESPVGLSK

Test [2] has as its target Retinoic acid receptor RXR-alpha (Homo sapiens) (UniProt P19793). Kind of test: ATG_RXRa_TRANS: Attagene TRANS-FACTORIAL HepG2 Assay for human Retinoid X Receptor alpha (RXRa) (AID 2283012). The gist of the method: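 Cells (HepG2) carried transiently transfected GAL4-responsive reporter units. Following a 24 h chemical incubation, reporter mRNA induction was read via RT-PCR fragment analysis; DMSO served as negative control and baseline.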

In test [3] the target is human Retinoid X Receptor beta (RXRb), RXRB (gene 6257) (UniProt P28702). Kind of test: ATG_RXRb_TRANS: Attagene TRANS-FACTORIAL HepG2 Assay for human Retinoid X Receptor beta (RXRb) (AID 2283013). The gist of the method: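 Multiplexed TRANS reporter assay in HepG2; 24 h dosing; reporter mRNA by RT-PCR/CE fluorescence; gain-of-signal relative to DMSO.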
Chain of human Retinoid X Receptor beta (RXRb), RXRB (gene 6257) (P28702 whole entry, looked up): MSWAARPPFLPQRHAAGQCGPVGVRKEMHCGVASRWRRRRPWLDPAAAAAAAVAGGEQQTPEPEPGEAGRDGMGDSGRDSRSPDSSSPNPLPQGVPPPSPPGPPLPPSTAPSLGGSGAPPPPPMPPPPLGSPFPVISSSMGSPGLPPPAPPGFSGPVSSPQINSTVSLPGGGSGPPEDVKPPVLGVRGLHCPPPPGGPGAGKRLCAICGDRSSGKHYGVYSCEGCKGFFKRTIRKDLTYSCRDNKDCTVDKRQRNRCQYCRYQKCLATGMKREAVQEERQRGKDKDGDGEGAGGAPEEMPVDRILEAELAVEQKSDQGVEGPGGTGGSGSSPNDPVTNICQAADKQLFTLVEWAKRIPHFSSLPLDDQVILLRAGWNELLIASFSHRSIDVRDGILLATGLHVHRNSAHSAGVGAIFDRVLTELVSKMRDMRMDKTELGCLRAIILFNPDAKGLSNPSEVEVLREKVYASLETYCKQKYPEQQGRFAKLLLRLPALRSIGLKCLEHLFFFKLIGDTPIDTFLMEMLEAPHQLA
Test [4] deals with human Thyroid Receptor alpha (THRa1), THRA (gene 7067) (UniProt P10827). Briefly: ATG_THRa1_TRANS: Attagene TRANS-FACTORIAL HepG2 Assay for human Thyroid Receptor alpha (THRa1) (AID 2283014). The gist of the method:
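Transcripts from GAL4-UAS-driven reporters, measured after 24 h compound exposure by RT-PCR plus capillary electrophoresis of 6-FAM-labeled fragments, were fitted for gain of signal relative to DMSO. Cells: transiently transfected HepG2 expressing NR-Gal4 chimeras.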

Test [5] deals with human Vitamin D Receptor (VDR), VDR (gene 7421) (UniProt P11473). Briefly: ATG_VDR_TRANS: Attagene TRANS-FACTORIAL HepG2 Assay for human Vitamin D Receptor (VDR) (AID 2283022). The gist of the method:
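Transactivation by an exogenous VDR-Gal4 chimera in transiently transfected HepG2 cells was measured as reporter transcript level 24 hours after chemical treatment. RT-PCR products were analysed by capillary electrophoresis and fitted in the positive direction relative to DMSO.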

Read-out in test [6]: E-selectin (Homo sapiens) (UniProt P16581)
Briefly: BSK_3C_Eselectin: BioMAP Diversity Plus: 3C Assay for Eselectin Biomarker Activity (AID 2283015; active = hit-call score of the fitted dose curve at least 0.9, where 1 is the maximum; inactive = score below 0.9). Particulars: primary human endothelial cells (HUVEC); actives raise or lower the signal. The procedure, abridged:
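E-selectin ELISA readout, fitted bidirectionally relative to DMSO, taken 24 h post-dosing in HUVEC cultures of the 3C system. Overt cytotoxicity tracked with sulforhodamine B staining of parallel wells.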

Read-out in test [7]: Interleukin-1 alpha (IL1a), IL1A (gene 3552)
Kind of test: BSK_BE3C_IL1a: BioMAP Diversity Plus: BE3C Assay for Interleukin-1 alpha (IL1a) Biomarker Activity (AID 2283016; active = hit-call score of the fitted dose curve at least 0.9, where 1 is the maximum; inactive = score below 0.9). Conditions: primary human bronchial epithelial cells; actives raise or lower the signal. The procedure, abridged: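 Cultures of primary human bronchial epithelial cells receive test chemical. After 24 h, IL-1a is quantified by ELISA, while parallel wells are fixed in TCA and SRB-stained for total protein. Changes in either direction are fitted relative to DMSO.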

Read-out in test [8]: Monocyte Chemoattractant Protein-1 (MCP1), CCL2 (gene 6347)
Kind of test: BSK_3C_MCP1: BioMAP Diversity Plus: 3C Assay for Monocyte Chemoattractant Protein-1 (MCP1) Biomarker Activity (AID 2283017; active = hit-call score of the fitted dose curve at least 0.9, where 1 is the maximum; inactive = score below 0.9). Conditions: primary human endothelial cells (HUVEC); actives raise or lower the signal. The gist of the method: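 MCP-1 was measured by ELISA 24 h after dosing in primary HUVEC 3C cultures and fitted in both directions relative to DMSO; cytotoxicity was checked by SRB total-protein staining in parallel wells.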

Read-out in test [9]: Monocyte Chemoattractant Protein-1 (MCP1), CCL2 (gene 6347)
Kind of test: BSK_4H_MCP1: BioMAP Diversity Plus: 4H Assay for Monocyte Chemoattractant Protein-1 (MCP1) Biomarker Activity (AID 2283018; active = hit-call score of the fitted dose curve at least 0.9, where 1 is the maximum; inactive = score below 0.9). Particulars: primary human endothelial cells (HUVEC); actives raise or lower the signal. The procedure, abridged: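 Readout: MCP-1 ELISA on compound-treated HUVEC, sampled 24 h post-dosing. Baseline and negative control DMSO; bidirectional fit. Overt toxicity checked alongside by sulforhodamine B protein staining at time of biomarker measurement.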

Read-out in test [10]: Human Leukocyte Antigen - DR isotype (HLADR), HLA-DRA (gene 3122)
Kind of test: BSK_3C_HLADR: BioMAP Diversity Plus: 3C Assay for Human Leukocyte Antigen - DR isotype (HLADR) Biomarker Activity (AID 2283019; active = hit-call score of the fitted dose curve at least 0.9, where 1 is the maximum; inactive = score below 0.9). Particulars: primary human endothelial cells (HUVEC); actives raise or lower the signal. The procedure, abridged:
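Bidirectional fitting against DMSO was applied to the HLA-DR ELISA signal from human umbilical vein endothelial cells, 24 h post-dose. Cytotoxicity came from parallel SRB total-protein staining; 3C proliferation was counted by SRB at 48 h.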

Read-out in test [11]: Interleukin-8 (IL8), CXCL8 (gene 3576)
Kind of test: BSK_3C_IL8: BioMAP Diversity Plus: 3C Assay for Interleukin-8 (IL8) Biomarker Activity (AID 2283020; active = hit-call score of the fitted dose curve at least 0.9, where 1 is the maximum; inactive = score below 0.9). Particulars: primary human endothelial cells (HUVEC); actives raise or lower the signal. The procedure, abridged:
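Human vascular endothelial cells (umbilical vein) in the 3C system; IL-8 level detected by ELISA at 24 h post-dose, with DMSO as baseline.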

Read-out in test [12]: Monokine induced gamma interferon (MIG), CXCL9 (gene 4283)
Kind of test: BSK_3C_MIG: BioMAP Diversity Plus: 3C Assay for Monokine induced gamma interferon (MIG) Biomarker Activity (AID 2283021; active = hit-call score of the fitted dose curve at least 0.9, where 1 is the maximum; inactive = score below 0.9;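 also: MIG protein level measured by immunoassay in the treated endothelial cultures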). Conditions: primary human endothelial cells (HUVEC); actives raise or lower the signal. The gist of the method:
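After 24 h of treatment, human umbilical vein endothelial cultures (3C system) had their MIG biomarker level determined by ELISA, with DMSO serving as negative control.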

The nature of test [13]: BSK_3C_SRB: Viability Assessment in the BioMAP Diversity Plus: 3C Assay (AID 2283023; active = hit-call score of the fitted dose curve at least 0.9, where 1 is the maximum; inactive = score below 0.9;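 also: fitted both ways against DMSO so a hit may be signal rise or drop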). Particulars: primary human endothelial cells (HUVEC). The gist of the method:
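Cytotoxicity readout in parallel HUVEC 3C cultures: after 24 h compound exposure, cells fixed with 10% TCA, stained with 0.1% SRB and read at 560 nm. Gain or loss relative to DMSO fitted.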

Read-out in test [14]: Matrix Metallopeptidase 1 (MMP1), MMP1 (gene 4312)
Kind of test: BSK_BE3C_MMP1: BioMAP Diversity Plus: BE3C Assay for Matrix Metallopeptidase 1 (MMP1) Biomarker Activity (AID 2283024; active = hit-call score of the fitted dose curve at least 0.9, where 1 is the maximum; inactive = score below 0.9). Particulars: primary human bronchial epithelial cells; actives raise or lower the signal. The procedure, abridged:
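Dose cells, wait 24 h, run MMP1 ELISA; cells are human bronchial epithelial primaries. Both increases and decreases relative to DMSO counted.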

Test [15] in a line: BSK_3C_Vis: BioMAP Diversity Plus: 3C Assay for Morphology Visualization (AID 2283025; active = hit-call score of the fitted dose curve at least 0.9, where 1 is the maximum; inactive = score below 0.9;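 also: light microscopy image of cell morphology used as background control; fitted both ways so gain or loss versus DMSO counts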). Conditions: primary human endothelial cells (HUVEC). The gist of the method: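 Endothelial cells from human umbilical vein were treated with test chemicals for 24 h and inspected by light microscopy for changes in cell conformation.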
Read-out in test [16]: Pselectin, SELP (gene 6403)
Briefly: BSK_4H_Pselectin: BioMAP Diversity Plus: 4H Assay for Pselectin Biomarker Activity (AID 2283026; active = hit-call score of the fitted dose curve at least 0.9, where 1 is the maximum; inactive = score below 0.9). Particulars: primary human endothelial cells (HUVEC); actives raise or lower the signal. The gist of the method: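 Human vascular endothelium from umbilical vein; P-selectin measured by ELISA at 24 h post-dose, with cytotoxicity checked by sulforhodamine B total-protein staining in parallel cultures (0.1% SRB after 10% TCA fixation, read at 560 nm).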

Test [17] is described as follows: BSK_BE3C_SRB: Viability Assessment in the BioMAP Diversity Plus: BE3C Assay (AID 2283028; active = hit-call score of the fitted dose curve at least 0.9, where 1 is the maximum; inactive = score below 0.9). Conditions: primary human bronchial epithelial cells. The gist of the method:
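Cytotoxicity read-out: SRB (0.1%) staining of TCA-fixed (10%) human lung bronchial epithelial cells, absorbance 560 nm, 24 h post-dosing. Curves fitted both directions relative to DMSO.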

Read-out in test [18]: Thrombomodulin, THBD (gene 7056)
Kind of test: BSK_3C_Thrombomodulin: BioMAP Diversity Plus: 3C Assay for Thrombomodulin Biomarker Activity (AID 2283029; active = hit-call score of the fitted dose curve at least 0.9, where 1 is the maximum; inactive = score below 0.9). Particulars: primary human endothelial cells (HUVEC); actives raise or lower the signal. The procedure, abridged: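 Thrombomodulin ELISA, human primary HUVEC, 24 h post-dose; data fitted in both directions relative to DMSO.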

Read-out in test [19]: Urokinase-type plasminogen activator receptor (uPAR), PLAUR (gene 5329)
Briefly: BSK_4H_uPAR: BioMAP Diversity Plus: 4H Assay for Urokinase-type plasminogen activator receptor (uPAR) Biomarker Activity (AID 2283030; active = hit-call score of the fitted dose curve at least 0.9, where 1 is the maximum; inactive = score below 0.9). Particulars: primary human endothelial cells (HUVEC); actives raise or lower the signal. The gist of the method: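 uPAR level read by ELISA on HUVEC cultures (BioMAP 4H) 24 h post-dosing, analyzed for gain or loss relative to DMSO. Parallel SRB staining assessed overt cytotoxicity.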

SMILES strings stand for the structures. Results filed as inconclusive are left out. Active and inactive are the calls of the source. The calls were made as follows, unless noted: active = hit-call score of the fitted dose curve at least 0.9, where 1 is the maximum; inconclusive = response in the unintended direction; inactive = score below 0.9.

Chain of human Thyroid Receptor alpha (THRa1), THRA (gene 7067) (P10827 whole entry, looked up, the tested form may be a part): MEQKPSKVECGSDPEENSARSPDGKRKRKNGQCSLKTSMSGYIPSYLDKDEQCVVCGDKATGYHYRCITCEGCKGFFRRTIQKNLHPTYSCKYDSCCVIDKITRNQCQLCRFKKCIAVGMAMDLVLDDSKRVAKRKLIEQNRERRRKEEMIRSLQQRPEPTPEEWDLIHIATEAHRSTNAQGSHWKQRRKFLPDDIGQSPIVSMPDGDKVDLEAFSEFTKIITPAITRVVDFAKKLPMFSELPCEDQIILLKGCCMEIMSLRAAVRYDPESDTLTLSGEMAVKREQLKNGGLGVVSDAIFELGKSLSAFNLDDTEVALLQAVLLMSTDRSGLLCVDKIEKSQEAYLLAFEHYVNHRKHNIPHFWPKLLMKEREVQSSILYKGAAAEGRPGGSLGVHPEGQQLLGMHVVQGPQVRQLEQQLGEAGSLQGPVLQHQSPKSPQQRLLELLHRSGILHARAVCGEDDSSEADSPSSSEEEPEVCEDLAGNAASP
Chain of human Vitamin D Receptor (VDR), VDR (gene 7421) (P11473 whole entry, looked up, the tested form may be a part): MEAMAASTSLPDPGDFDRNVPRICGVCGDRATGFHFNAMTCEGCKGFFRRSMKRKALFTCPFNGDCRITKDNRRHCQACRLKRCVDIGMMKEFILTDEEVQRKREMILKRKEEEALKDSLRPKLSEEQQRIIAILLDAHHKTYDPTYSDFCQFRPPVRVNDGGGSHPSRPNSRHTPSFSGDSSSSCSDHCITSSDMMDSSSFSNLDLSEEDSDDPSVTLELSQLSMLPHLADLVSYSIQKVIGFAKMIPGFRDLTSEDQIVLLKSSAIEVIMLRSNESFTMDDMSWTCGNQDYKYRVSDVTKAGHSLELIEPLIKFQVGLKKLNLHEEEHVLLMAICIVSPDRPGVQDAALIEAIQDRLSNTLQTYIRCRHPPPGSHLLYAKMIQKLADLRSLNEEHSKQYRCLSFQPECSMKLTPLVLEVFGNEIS
Chain of Retinoic acid receptor RXR-alpha (Homo sapiens) (P19793 whole entry, looked up, the tested form may be a part): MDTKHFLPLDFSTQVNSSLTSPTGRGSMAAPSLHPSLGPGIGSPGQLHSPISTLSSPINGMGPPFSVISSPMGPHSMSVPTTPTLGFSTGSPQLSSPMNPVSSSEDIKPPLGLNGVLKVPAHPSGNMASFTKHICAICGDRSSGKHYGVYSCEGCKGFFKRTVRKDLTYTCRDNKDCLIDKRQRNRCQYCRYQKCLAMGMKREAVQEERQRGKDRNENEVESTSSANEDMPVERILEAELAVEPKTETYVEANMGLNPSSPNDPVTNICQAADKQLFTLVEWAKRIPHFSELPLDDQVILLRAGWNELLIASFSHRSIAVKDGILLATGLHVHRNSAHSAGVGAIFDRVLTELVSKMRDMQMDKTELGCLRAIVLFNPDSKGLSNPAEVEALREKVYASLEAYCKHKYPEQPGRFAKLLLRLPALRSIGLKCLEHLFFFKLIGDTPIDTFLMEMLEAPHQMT
Chain of E-selectin (Homo sapiens) (P16581 whole entry, looked up): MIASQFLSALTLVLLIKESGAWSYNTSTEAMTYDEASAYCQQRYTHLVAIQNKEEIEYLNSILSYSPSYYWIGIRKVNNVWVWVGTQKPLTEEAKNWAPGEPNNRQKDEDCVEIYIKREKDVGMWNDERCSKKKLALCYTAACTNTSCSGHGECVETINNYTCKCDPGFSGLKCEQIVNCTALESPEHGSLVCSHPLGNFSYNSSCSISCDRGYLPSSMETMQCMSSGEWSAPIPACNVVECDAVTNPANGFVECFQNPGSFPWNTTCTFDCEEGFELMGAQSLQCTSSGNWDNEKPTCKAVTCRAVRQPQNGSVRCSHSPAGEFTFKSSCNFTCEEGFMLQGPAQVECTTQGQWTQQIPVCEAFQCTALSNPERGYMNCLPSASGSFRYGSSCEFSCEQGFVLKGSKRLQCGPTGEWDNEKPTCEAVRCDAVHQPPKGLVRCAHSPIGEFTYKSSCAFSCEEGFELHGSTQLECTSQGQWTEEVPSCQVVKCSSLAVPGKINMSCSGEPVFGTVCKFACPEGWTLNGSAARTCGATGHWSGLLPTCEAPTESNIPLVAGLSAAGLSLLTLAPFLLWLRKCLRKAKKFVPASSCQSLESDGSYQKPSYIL

In the case of `CC(=O)c1ccc2ccccc2c1`, the result in test [1], in [2], in test [3] and in [4] was inactive.

Turning to `CCc1cccc(O)c1`, the molecule was classed as inactive in [1], in test [2], in test [4] and in test [5].

Turning to `C=C1CC/C=C(\C)CC[C@@H]2[C@@H]1CC2(C)C`, the result in [1], in test [2], in test [7], in [17] and in test [18] was inactive. Further, the AC50 (usually the concentration at which the activity in the assay is half-maximal) in test [3] is 19.4 µM (active); in test [6], 27.4 µM (active); in test [8], 31.5 µM (active); in test [9], 29.1 µM (active); in test [10] it was 28.7 µM (active); in test [11], 30.6 µM (active). For the same molecule, the AC50 is 36.6 µM (active) in test [12]; 29.8 µM (active) in [13]; 20 µM (active) in test [14]; 14.5 µM (active) in [15]; 29.1 µM (active) in test [16]; 33.2 µM (active) in [19].

`CC/C=C\CCOC(C)OCC` (stereo not given): in test [2], the outcome was inactive.

In the case of `CCCCCCCCOC(C)=O`, the result in [2], in test [3] and in test [4] was inactive.

Consider `OC[C@H]1O[C@@H](O[C@H]2[C@H](O)[C@@H](O)[C@H](O)O[C@@H]2CO)[C@H](O)[C@@H](O)[C@H]1O`, for which the outcome in test [2], in test [3] and in test [4] was inactive.

Regarding `CC(CO)(CO)[N+](=O)[O-]`, the result in test [2] was inactive.

For `CCCOC(=O)CC`, the result in test [2], in test [3] and in test [4] was inactive.

With `C=COCC1CCC(COC=C)CC1` (stereo not given), the call in test [2], in [3] and in test [4] was inactive.

As for `CCCCOCCOCCOCCO`, the outcome in [2], in test [3] and in test [4] was inactive.

For the molecule `CCCCC1CCCCC(=O)O1` (stereo not given), in [2], the outcome was inactive.

On to `O=S(=O)(O)c1cc(S(=O)(=O)O)c2c(N=Nc3ccccc3)c(O)ccc2c1`, for which the result in test [2] was inactive.

Consider `CCC(=O)OC(C)(C)C1CC=C(C)CC1` (stereo not given), for which the result in test [2] and in test [3] was inactive.

As to `FC(F)(F)c1ccc(Cl)c(Cl)c1`, the molecule was called inactive in [2].

In the case of `CCCCCCCOC(C)=O`, the molecule was classed as inactive in test [2] and in [3].

Take `CC(C)(C)C1CCC(O)CC1` (stereo not given): the result in [2] and in [3] was inactive.

As for `COc1cc(OC)c2ccc(=O)oc2c1`, the molecule was called inactive in [2], in test [3] and in test [4].

On to `CC1=CCC(C(C)C)=CC1`, for which the molecule was classed as inactive in test [2].

On to `CCCCCCCCCCCCN1CCOCC1`, for which the molecule was called inactive in test [2].

With `CC(=O)CC(C)(C)C1CCCCC1`, the molecule was called inactive in [2], in [3] and in [4].

Turning to `O=S(=O)(O)CCCN1CCOCC1`, the molecule was called inactive in test [2] and in test [3].

With `O=C(O)c1ccc(C(=O)O)c(C(=O)O)c1`, the result in test [2], in test [3] and in test [4] was inactive.

For `CC(C)C(=O)c1ccccc1`, the result in test [2] and in test [3] was inactive.

Take `CCCC1CCC(=O)CC1`: the call in test [1] and in test [5] was inactive.

On to `CC1(C)CC(=O)CC(C)(C)N1`, for which the molecule was called inactive in test [1] and in test [5].

Turning to `CCC(C)COC(=O)CC(C)C` (stereo not given), the outcome in test [2] and in [3] was inactive.

As to `CCCCCCC(C)O` (stereo not given), the result in [2] and in test [3] was inactive.

With `CC(O)CN` (stereo not given), the outcome in [2] was inactive.

As for `O=C(C=Cc1ccccc1)OCCCc1ccccc1`, the outcome in [2] was inactive. In addition, in test [3], the AC50 is 66.6 µM (active).

Take `C=C(C)C(=O)OCCOCCOC(=O)C(=C)C`: the result in [2] and in test [3] was inactive.

As for `N#CCCCC(C#N)CCC#N` (stereo not given), the call in test [2] was inactive.
